Laboratory results reported in the supplement of paper PMC8728848.
This excerpt belongs to a sample that is enriched for the strongest signals.

Tests used:
Assay in all cases: glycan array binding signal (z-score within array); higher = stronger binding
Conditions in all cases: glycan notation: IUPAC condensed, linker removed
[1] = molecular target: Fuc(a1-2)Gal(b1-3)GlcNAc(b1-3)Gal(b1-4)Glc
Summary of the method: (§1)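 Negative Z-scores can be read as non-binding. The Z-score is calculated within each array and then averaged across arrays of one protein sequence at different concentrations or buffers and across linkers. Arrays, 3228 in all, were curated from the Consortium for Functional Glycomics database and kept only where the protein sequence was available.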

[2] = molecular target: Fuc(a1-2)[Gal(a1-3)]Gal(b1-3)GlcNAc
Summary of the method: as §1

[3] = molecular target: Fuc(a1-2)[Gal(a1-3)]Gal(b1-4)Glc
Summary of the method: as §1

Gal(b1-3)Gal(b1-4)GlcNAc = molecular target: Gal(b1-3)Gal(b1-4)GlcNAc
Summary of the method: as §1

Gal(b1-3)GalNAc = molecular target: Gal(b1-3)GalNAc
Summary of the method: as §1

[4] = molecular target: Gal(b1-4)GalNAc(b1-3)[Fuc(a1-2)]Gal(b1-4)GlcNAc
Summary of the method: as §1

[5] = molecular target: Gal(b1-4)GlcNAc(b1-3)Gal(b1-4)GlcNAc
Summary of the method: as §1

Gal3S(b1-3)GlcNAc = molecular target: Gal3S(b1-3)GlcNAc
Summary of the method: as §1

Gal6S(b1-4)Glc6S = molecular target: Gal6S(b1-4)Glc6S
Summary of the method: as §1

Gal6S(b1-4)GlcNAc = molecular target: Gal6S(b1-4)GlcNAc
Summary of the method: as §1

GalNAc(b1-3)Gal = molecular target: GalNAc(b1-3)Gal
Summary of the method: as §1

GlcNAc(b1-4)GlcNAc = molecular target: GlcNAc(b1-4)GlcNAc
Summary of the method: as §1

Man(a1-2)Man(a1-3)Man = molecular target: Man(a1-2)Man(a1-3)Man
Summary of the method: as §1

[6] = molecular target: Man(a1-2)Man(a1-3)[Man(a1-2)Man(a1-6)]Man(a1-6)[Man(a1-2)Man(a1-2)Man(a1-3)]Man(b1-4)GlcNAc(b1-4)GlcNAc
Summary of the method: as §1

[7] = molecular target: Neu5Ac(a2-3)Gal(b1-3)GlcNAc
Summary of the method: as §1

[8] = molecular target: Neu5Ac(a2-3)Gal(b1-3)GlcNAc(b1-3)Gal(b1-3)GlcNAc
Summary of the method: as §1

[9] = molecular target: Neu5Ac(a2-3)Gal(b1-3)[Fuc(a1-4)]GlcNAc
Summary of the method: as §1

[10] = molecular target: Neu5Ac(a2-3)Gal(b1-3)[Neu5Ac(a2-3)Gal(b1-4)]GlcNAc
Summary of the method: as §1

[11] = molecular target: Neu5Ac(a2-3)Gal(b1-4)GlcNAc(b1-3)Gal(b1-4)GlcNAc(b1-3)Gal(b1-4)GlcNAc
Summary of the method: as §1

[12] = molecular target: Neu5Ac(a2-3)Gal(b1-4)GlcNAc(b1-3)Gal(b1-4)[Fuc(a1-3)]GlcNAc
Summary of the method: as §1

[13] = molecular target: Neu5Ac(a2-3)Gal6S(b1-4)[Fuc(a1-3)]GlcNAc
Summary of the method: as §1

Neu5Ac(a2-3)GalNAc = molecular target: Neu5Ac(a2-3)GalNAc
Summary of the method: as §1

[14] = molecular target: Neu5Ac(a2-6)Gal(b1-4)GlcNAc
Summary of the method: as §1

[15] = molecular target: Neu5Ac(a2-6)Gal(b1-4)GlcNAc(b1-2)Man(a1-6)[GlcNAc(b1-2)Man(a1-3)]Man(b1-4)GlcNAc(b1-4)GlcNAc
Summary of the method: as §1

[16] = molecular target: Neu5Ac(a2-6)Gal(b1-4)GlcNAc(b1-3)Gal(b1-4)GlcNAc
Summary of the method: as §1

Neu5Gc(a2-6)GalNAc = molecular target: Neu5Gc(a2-6)GalNAc
Summary of the method: as §1

B1: mLPHN-1 (Mus musculus), Q80TR1 (protein)
chain: MARLAAALWSLCVTTVLVTSATQGLSRAGLPFGLMRRELACEGYPIELRCPGSDVIMVENANYGRTDDKICDADPFQMENVQCYLPDAFKIMSQRCNNRTQCVVVAGSDAFPDPCPGTYKYLEVQYDCVPYIFVCPGTLQKVLEPTSTHESEHQSGAWCKDPLQAGDRIYVMPWIPYRTDTLTEYASWEDYVAARHTTTYRLPNRVDGTGFVVYDGAVFYNKERTRNIVKYDLRTRIKSGETVINTANYHDTSPYRWGGKTDIDLAVDENGLWVIYATEGNNGRLVVSQLNPYTLRFEGTWETGYDKRSASNAFMVCGVLYVLRSVYVDDDSEAAGNRVDYAFNTNANREEPVSLAFPNPYQFVSSVDYNPRDNQLYVWNNYFVVRYSLEFGPPDPSAGPATSPPLSTTTTARPTPLTSTASPAATTPLRRAPLTTHPVGAINQLGPDLPPATAPAPSTRRPPAPNLHVSPELFCEPREVRRVQWPATQQGMLVERPCPKGTRGIASFQCLPALGLWNPRGPDLSNCTSPWVNQVAQKIKSGENAANIASELARHTRGSIYAGDVSSSVKLMEQLLDILDAQLQALRPIERESAGKNYNKMHKRERTCKDYIKAVVETVDNLLRPEALESWKDMNATEQVHTATMLLDVLEEGAFLLADNVREPARFLAAKQNVVLEVTVLNTEGQVQELVFPQEYPSENSIQLSANTIKQNSRNGVVKVVFILYNNLGLFLSTENATVKLAGEAGTGGPGGASLVVNSQVIAASINKESSRVFLMDPVIFTVAHLEAKNHFNANCSFWNYSERSMLGYWSTQGCRLVESNKTHTTCACSHLTNFAVLMAHREIYQGRINELLLSVITWVGIVISLVCLAICISTFCFLRGLQTDRNTIHKNLCINLFLAELLFLVGIDKTQYEVACPIFAGLLHYFFLAAFSWLCLEGVHLYLLLVEVFESEYSRTKYYYLGGYCFPALVVGIAAAIDYRSYGTEKACWLRVDNYFIWSFIGPVSFVIVVNLVFLMVTLHKMIRSSSVLKPDSSRLDNIKSWALGAIALLFLLGLTWAFGLLFINKESVVMAYLFTTFNAFQGVFIFVFHCALQKKVHKEYSKCLRHSYCCIRSPPGGTHGSLKTSAMRSNTRYYTGTQSRIRRMWNDTVRKQTESSFMAGDINSTPTLNRGTMGNHLLTNPVLQPRGGTSPYNTLIAESVGFNPSSPPVFNSPGSYREPKHPLGGREACGMDTLPLNGNFNNSYSLRSGDFPPGDGGPEPPRGRNLADAAAFEKMIISELVHNNLRGASGGAKGPPPEPPVPPVPGVSEDEAGGPGSADRAEIELLYKALEEPLLLPRAQSVLYQSDLDESESCTAEDGATSRPLSSPPGRDSLYASGANLRDSPSYPDSSPEGPNEALPPPPPAPPGPPEIYYTSRPPALVARNPLQGYYQVRRPSHEGYLAAPSLEGPGPDGDGQMQLVTSL
**Q.** How did the “glycan array binding signal (z-score)” value [1] turn out when B1 was run?
**A.** 0.213

**Q.** And the “glycan array binding signal (z-score)” value [2]?
**A.** 15.8

**Q.** What about the “glycan array binding signal (z-score)” value [3] of the same binder?
**A.** -0.219

**Q.** What about the “glycan array binding signal (z-score)” value (Gal(b1-3)Gal(b1-4)GlcNAc) of the same binder?
**A.** 0.16

**Q.** What about the “glycan array binding signal (z-score)” value (Gal(b1-3)GalNAc) of the same binder?
**A.** 0.025

**Q.** And the “glycan array binding signal (z-score)” value [4]?
**A.** 1.66

**Q.** What about the “glycan array binding signal (z-score)” value [5] of the same binder?
**A.** -0.105

**Q.** What about the “glycan array binding signal (z-score)” value (Gal3S(b1-3)GlcNAc) of the same binder?
**A.** 2.08

**Q.** What about the “glycan array binding signal (z-score)” value (Gal6S(b1-4)Glc6S) of the same binder?
**A.** 1.13

**Q.** What about the “glycan array binding signal (z-score)” value (Gal6S(b1-4)GlcNAc) of the same binder?
**A.** 1.27

**Q.** What about the “glycan array binding signal (z-score)” value (GalNAc(b1-3)Gal) of the same binder?
**A.** 0.793

**Q.** And the “glycan array binding signal (z-score)” value (GlcNAc(b1-4)GlcNAc)?
**A.** -0.282

**Q.** What about the “glycan array binding signal (z-score)” value (Man(a1-2)Man(a1-3)Man) of the same binder?
**A.** -0.173

**Q.** And the “glycan array binding signal (z-score)” value [6]?
**A.** 0.551

**Q.** And the “glycan array binding signal (z-score)” value [7]?
**A.** 0.014

**Q.** What about the “glycan array binding signal (z-score)” value [8] of the same binder?
**A.** -0.317

**Q.** What about the “glycan array binding signal (z-score)” value [9] of the same binder?
**A.** 0

**Q.** What about the “glycan array binding signal (z-score)” value [10] of the same binder?
**A.** -0.26

**Q.** And the “glycan array binding signal (z-score)” value [11]?
**A.** -0.433

**Q.** And the “glycan array binding signal (z-score)” value [12]?
**A.** -0.402

**Q.** And the “glycan array binding signal (z-score)” value [13]?
**A.** -0.065

**Q.** And the “glycan array binding signal (z-score)” value (Neu5Ac(a2-3)GalNAc)?
**A.** 0.587

**Q.** What about the “glycan array binding signal (z-score)” value [14] of the same binder?
**A.** 0.157

**Q.** And the “glycan array binding signal (z-score)” value [15]?
**A.** -0.261

**Q.** What about the “glycan array binding signal (z-score)” value [16] of the same binder?
**A.** -0.422

**Q.** What about the “glycan array binding signal (z-score)” value (Neu5Gc(a2-6)GalNAc) of the same binder?
**A.** 1.3
